Results on 100 molecules are retold here after PubChem BioAssay AID1259343 (VanderVen Lab, College of Veterinary Medicine, Cornell …, 2017).

Hit rate of the full screen: of about 6,200 compounds, about 2,900 (47%) were called active. No stated cut-off is given here; in the data, active means inhibition above about 50%; inactive means the rest. So high a share suggests a set chosen from earlier hits. The list shows a part of the results.

The experiment is described as follows: Mycobacterium tuberculosis growth inhibition, primary screen (AID 1259343). The note with it: inhibition: at 10 µM, hits give high values; outcome: 10 uM.
Regarding `NCCc1cccc(OCCCc2ccccc2)c1`, the inhibition is 57.2% (active). Turning to `O=C(NS(=O)(=O)CCc1ccccc1)c1cccs1`, the inhibition is 57% (active). With `Clc1ccccc1CSc1nnc(-c2ccc[nH]2)o1` the figure was -6.43% (inactive); with `Cc1ccc2nc(C3CCN(c4nncc(-c5ccc(Cl)cc5)n4)CC3)[nH]c2c1`, 37.6% (inactive); with `Cc1cc(C)cc(-c2nn(CN3CCOCC3(C)C)c(=S)o2)c1`, -38.7% (inactive). With `CS(=O)(=O)c1nc(-c2cccs2)cc(C(F)(F)F)n1` the figure was 101% (active); with `O=C(Nc1cccc(OCc2ccccn2)c1)C1CC1`, 18.7% (inactive); with `CC(=O)c1ccc(OCCOc2ccc(C#N)cc2)cc1`, 101% (active).

Regarding `Cc1cc(=O)[nH]c(-n2nc(C3CC3)cc2NC(=O)c2ccc(F)cc2)n1`, the inhibition is 99.8% (active). With `COc1cc(C(=O)Nc2cc(C3CC3)nn2-c2nc(C)cc(=O)[nH]2)cc(OC)c1OC` the figure was 101% (active); with `CCc1ccc(NC(=O)C(C)n2cc(C(F)(F)F)ccc2=O)cc1` (stereo not given), 49.6% (inactive). Under `O=C1CC(=O)N2C(c3ccccc3)=CSC2(OCCS)N1` (stereo not given) stands -5.38% (inactive); under `COc1ccc(-c2noc(CSc3nnc(-c4ccc5c(c4)OCO5)o3)n2)cc1OC`, 78.9% (active). `COc1ccc(Cc2nc(-c3ccc(Br)cc3)no2)cc1`: the inhibition is -10.8% (inactive). As for `O=S(=O)(c1cccc(Br)c1)N1CCCN(c2ncc(C(F)(F)F)cc2Cl)CC1`, the inhibition is 45% (inactive). Regarding `Cc1cc(/C=N\O)c(C)n1-c1ccc(-c2ccccc2)cc1`, the inhibition was 79.1% (active).

Consider `Clc1ccc2nc(NN=Cc3ccccn3)nc(-c3ccccc3)c2c1`, for which the inhibition is 92.1% (active). As for `CC1CCN(C(=O)CSc2nnc(C(C)Oc3ccc(F)cc3)o2)CC1` (stereo not given), the inhibition is -37.3% (inactive). Consider `Cc1cc(C)cc(NC(=O)c2c[nH]c3c(c(C)nn3-c3ccccc3)c2=O)c1`, for which the inhibition was 45.9% (inactive). Take `Cc1ccc(OCCN(C)Cc2nc(-c3cccc(Cl)c3)no2)cc1`: the inhibition is 35% (inactive). Under `CC(=O)c1nnc2c(-c3ccccc3)c(C)nn2c1C` stands 89.5% (active); under `Cc1cccc(CC(=O)N(C)CC2Cc3ccccc3O2)c1` (stereo not given), 21% (inactive); under `COc1ccc2c(c1)OCC(C(=O)C(C#N)c1nc3ccccc3o1)C2` (stereo not given), 99.3% (active). Under `COc1ccc(-c2cnoc2-c2ccc(OC)cc2O)cc1` stands -32.9% (inactive). With `O=S(=O)(NCCCC1CCCCC1)N1CCCCCC1` the figure was 26.3% (inactive); with `O=C(CSc1nnc(SCc2ccccc2)s1)NN=Cc1ccc([N+](=O)[O-])cc1`, 83.1% (active); with `CC(C)NC(=O)c1ccc(-c2ccc([N+](=O)[O-])cc2Cl)o1`, 37.9% (inactive).

As for `COCC(O)CN(C)C(=O)c1ccc(Oc2cccc(Br)c2)nc1` (stereo not given), the inhibition is 85% (active). With `NC(=O)c1c(NC(=O)C2CCCCC2)sc2c1CCCC2` the figure was -14.9% (inactive); with `Cc1ccc(-c2cc(C(=O)O)n3nc(C(C)(C)C)cc3n2)cc1`, 103% (active); with `Cc1cccc(C(=O)NCCn2ncccc2=O)c1`, 97.8% (active).

Take `CC(=NNc1nc2ccccc2[nH]1)c1ccc(C)o1`: the inhibition is 84.2% (active). Turning to `CCOc1cc2c(cc1CNc1ccc(C#N)cn1)OC(C)C2` (stereo not given), the inhibition is 19.6% (inactive). In the case of `O=C1c2cccc3cccc(c23)N1S(=O)(=O)c1ccc(Cl)cc1`, the inhibition is -5.06% (inactive).

Turning to `CC(C)(C)c1noc(COc2ccc(O)cc2)n1`, the inhibition is 39.8% (inactive). With `O=C(C[P+](c1ccccc1)(c1ccccc1)c1ccccc1)C12CC3CC(CC(C3)C1)C2` the figure was 95.7% (active); with `O=C(O)Cc1cc(-c2ccc3c(c2)OCCO3)on1`, 73.2% (active). For the molecule `O=C(O)C1Nc2c(Cl)cc(Cl)cc2C2C=CCC12` (stereo not given), the inhibition is 101% (active). Turning to `Fc1cccc(CN2CCN(Cc3ccc(-c4ccccc4)nc3)CC2)c1`, the inhibition was 27.7% (inactive). Under `CC(C)c1ccc(-c2nnn(CC(=O)c3ccc(O)cc3)n2)cc1` stands 55.7% (active); under `COc1ccc(CNc2ccc([N+](=O)[O-])cc2)cc1`, 4.07% (inactive).

Turning to `Cc1ccc(-c2nc(COC(=O)c3cc(Cl)c[nH]3)cs2)cc1`, the inhibition is 34.1% (inactive). Under `Cc1cc(NC(=O)CNCCN2CCCOC2=O)ccc1Cl` stands 77.5% (active); under `C=CCNc1nnc(Sc2ncccc2[N+](=O)[O-])s1`, 98.3% (active).

Consider `Cc1ccc(-c2nsc(C(=O)N3CCCC(C)C3)c2N)cc1` (stereo not given), for which the inhibition is 47.8% (inactive). As for `C=CCNC(=S)NN=C1C=C(C)CC(C)(C)C1`, the inhibition was 103% (active). As for `Cc1nc(-c2ccc(Cl)cc2)nc(N2CCNCC2)c1C`, the inhibition is 79.2% (active). For `CC(=NNC(=O)c1cc(C)oc1C)c1ccc2c(c1)Nc1ccccc1S2`, the inhibition is 47.6% (inactive). Under `O=C(O)c1cnc(/C=C/c2cccc(C(F)(F)F)c2)s1` stands -17.4% (inactive). Take `O=S(=O)(NC1CCCCCC1)c1ccc(F)c(F)c1`: the inhibition is -47.6% (inactive).

`O=C(Nc1ccc(Oc2ccccc2)nc1)C1CCN(C(=O)c2cnsn2)CC1`: the inhibition was 93.8% (active).

As to `Cc1cc(CC(=O)NC2CC2c2ccc(Br)cc2)no1` (stereo not given), the inhibition was 13.2% (inactive). In the case of `CCN(CCn1cccn1)Cc1nc(-c2ccc3c(c2)OCO3)no1`, the inhibition is 90.5% (active).

In the case of `Cn1c(=O)c2c(ncn2CCOC(=O)c2cc(=O)[nH]c3ccccc23)n(C)c1=O`, the inhibition was -7.86% (inactive). Regarding `Cc1cc(C)cc(-c2nnc(SCc3cc(C)on3)o2)c1`, the inhibition is 34.2% (inactive). As for `O=C(CCl)Nc1ccc(Oc2ccc(Br)cc2)cc1`, the inhibition was 18.2% (inactive).

For the molecule `CC1CCc2nc(NC(=O)c3ccc([N+](=O)[O-])s3)sc2C1` (stereo not given), the inhibition is 102% (active).

On to `Cc1ccc(F)cc1NS(=O)(=O)c1cc(Cl)sc1Cl`, for which the inhibition was 94.1% (active).

In the case of `O=c1ccc(-c2ccc(F)cc2)nn1Cc1ccc(Br)cc1`, the inhibition was 46.8% (inactive). Under `CCCC(C)(C)NC(=O)c1nnn(-c2ccc(F)cc2)c1C` stands 16.4% (inactive). With `CC(=O)Nc1cccc(OCc2ccc(F)cc2)c1` the figure was 92.5% (active).

In the case of `Clc1ccc(C=NOCc2nnc(-c3ccccc3Br)o2)cc1Cl`, the inhibition was 50.2% (active). With `c1ccc(-c2nc(SC(c3ccccc3)c3ccccc3)n[nH]2)cc1` the figure was 22.5% (inactive); with `O=C(O)c1ccc(CN2CCc3cc(-n4cccn4)cnc32)cc1`, 26.6% (inactive). Under `CC(C)(C)OC(=O)CSc1ncnc2sc3c(c12)CCCC3` stands 75.3% (active); under `N#CCOc1ccc(NC(=O)CCOc2ccc(F)cc2Cl)cc1`, 81.4% (active). Under `Brc1ccc(Oc2nnc(-c3ccccc3)s2)cc1` stands 43.2% (inactive); under `Oc1ccc(-c2nc3cc(Cl)ccc3s2)cc1`, 36.2% (inactive).

As to `CC(NC(=O)CN1CCCCC1)c1ccc(F)cc1F` (stereo not given), the inhibition is 51.7% (active).

Regarding `Cc1ccccc1C1CCCN(C(=O)c2cc(COc3cccc4cnccc34)on2)C1` (stereo not given), the inhibition was 46.4% (inactive). With `N#Cc1cccc(COC(=O)CC(NC(N)=O)c2cccs2)c1` (stereo not given), the inhibition was -9.57% (inactive). Consider `CN=c1scc(-c2cccc(Br)c2)n1N=Cc1cccc(O)c1O`, for which the inhibition is 17.2% (inactive). With `CCc1ccc(-c2nc(SC3CCCCC3=O)n[nH]2)cc1` (stereo not given) the figure was 57.1% (active); with `CCCCCCSC1=C(C#N)C2(CCCC2)C(C#N)C(=O)N1` (stereo not given), “inactive”; with `CC(NC(=O)c1ccc(-c2cccc(Cl)c2)s1)C(C)(C)C` (stereo not given), 50% (active). With `Fc1ccc(Nc2nnc(-c3ccc(Br)s3)o2)c(F)c1` the figure was 87.9% (active). Regarding `Fc1ccc(Cn2nnc3c(SCc4cccc(F)c4)ncnc32)cc1`, the inhibition was 73.3% (active).

With `O=C(CSCc1ccncc1)Nc1ccc(-c2cncnc2)cc1`, the inhibition is 89.9% (active). As to `CCOC(=O)Cn1c(=NC(=O)c2cc(C)no2)sc2cccc(F)c21`, the inhibition was 49.7% (inactive).

For `Cc1cc(NC(=O)C(C)C)n(-c2nc(C)c(C)c(=O)[nH]2)n1`, the inhibition is -18.6% (inactive). Under `O=C(Nc1nnc(C2CC(=O)N(c3ccccc3)C2)o1)C1=COCCO1` (stereo not given) stands 93.6% (active); under `Cc1occc1C(=O)N1CCCC(C(=O)c2ccc(Oc3ccccc3)cc2)C1` (stereo not given), 17% (inactive); under `NC(=S)Nc1ccc(Cl)cc1`, 7.09% (inactive).

On to `Cc1n[nH]c(C)c1CCCCCCOc1ccc(F)cc1`, for which the inhibition is 87.3% (active). Under `CN(C)C=NC1=NN(c2ccccc2)CC1` stands -0.55% (inactive). Under `COc1ccc(-n2cc(-c3ccccc3)c3c(NCC(OC)OC)ncnc32)cc1` stands 19.7% (inactive); under `CCCC[P+](CCCC)(CCCC)Cc1ccc(NC(=O)[C@@H](Cc2ccc3ccccc3c2)NC(=NC2CCCCC2)NC2CCCCC2)cc1`, 95.8% (active). As for `CC(NC(=O)c1cc(Br)ccc1O)c1ccccc1` (stereo not given), the inhibition was 17.3% (inactive). As for `COc1ccc(-c2cc(C(=O)O)sc2C)cc1`, the inhibition is 67.1% (active). As to `NC(=O)c1ccc(Cn2nc(-c3cccs3)oc2=O)cc1`, the inhibition was 14.6% (inactive). Take `CCN=c1scc(-c2ccc(Br)cc2)n1/N=C1\C(=O)N(C)c2ccccc21`: the inhibition was 20.4% (inactive). With `Clc1ccc(-n2ncc3c2CCN(Cc2cc4c(cc2Cl)OCO4)C3)cc1` the figure was 23.9% (inactive). As for `Cc1cc(C)[n+]2c(-c3ccccc3)csc2n1`, the inhibition is 80% (active).

`Nc1ccc2c(c1)C(=O)NCC2`: the inhibition is 61.7% (active). Under `O=C(NN=Cc1ccc(F)cc1)c1cc(C23CC4CC(CC(C4)C2)C3)[nH]n1` stands 10.7% (inactive). As for `C=Cc1ccc(Cn2cc(C(=O)NCc3ccco3)sc2=O)cc1`, the inhibition is 7.16% (inactive).

For `O=C(CSC1CCCCC1)NC1CCCC1`, the inhibition was -47.7% (inactive). Turning to `CSCCC(=O)N1CCC(C(=O)Nc2cccc(-c3cccc(Cl)c3)c2)CC1`, the inhibition is 88% (active).

Regarding `Cc1cc(OCC(=O)Nc2ncn[nH]2)c(C)cc1Br`, the inhibition is 71.5% (active). Under `O=C1CCCC(=NNC(=S)NC2CCCCC2)C1` stands 55.2% (active).

In general, inhibition refers to the drop in the measured response relative to a control, in per cent.
